# FMDV inh: foot and mouth disease virus antiviral activity | AID 1159524 | Potency, µM (series often up to 57.9 µM), without a hit: at the highest dose activity change, negative = inhibition, most hits filed as inhibitors | FMDV antiviral cell-based qHTS | 410,000 compounds, 1.2% hits; calls by dose curve; tested in HEK293T cells; also: read-out not given here; nearly all actives have a fitted effect of over 45% in size
# Sm TGR block: blocks Schistosoma mansoni thioredoxin glutathione reductase | purified TGR, DTNB reduction, TNB absorbance 405 nm | Potency, µM (top dose mostly 114 µM), without a hit: at the highest dose activity change, negative = inhibition, most hits filed as inhibitors | 360,000 compounds, 3% hits | Q962Y6; also: nearly all actives have a fitted effect of over 60% in size
#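 First, TGR (20 nM dispensed) and NADPH were mixed with compound. Second, a 15 min room-temperature incubation followed. Third, further NADPH and then DTNB were added to start the reaction. Finally, TNB absorbance was monitored kinetically.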
# RE007 growth inh: less growth of the S. pombe RE007 Vpr strain. Potency, µM (series often up to 92.2 µM), for the others: at the highest dose activity change, negative = less growth, hits mostly inhibitors. S. pombe RE007 Vpr strain, BacTiter-Glo ATP luminescence, 24 h. 360,000 compounds, 0.21% hits. AID 651644; active = well fitted falling curve with a large enough effect; inconclusive = small, poorly fitted or top-dose-only effect; inactive = no such curve, though single readings can be large or run the other way; also: nearly all actives have a fitted effect of over 50% in size
#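 Fission yeast strain RE007, carrying one chromosomally integrated HIV-1 vpr copy, was seeded at OD 0.01 in PMG+AL medium with 23 nL pinned compound. After 24 h at 30 °C and 99% humidity, viability was read by BacTiter-Glo luminescence.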
# Tb PYK inh: T. brucei pyruvate kinase inhibition | Q57TT1 | TbPYK enzyme, Kinase-Glo Plus ATP luminescence, 45 min | Potency, µM (top dose mostly 76.8 µM), for the others: at the highest dose activity, negative = inhibition, actives largely listed as inhibitors | 410,000 compounds, 0.12% hits; also: nearly all actives have a fitted effect of over 50% in size
#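 TbPYK + substrate in 50 mM TEA pH 7.2, 100 mM KCl, 10 mM MgCl2, 0.05% BSA, 0.01% Tween-20; cpd pinned; ADP 130 uM final; 45 min RT; Kinase-Glo Plus 10 min; luminescence endpoint.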
# Numbers without * were called inactive; ? = inconclusive; . = no result given; [ ] = remark or other dose. Shown are actives, neighbours in structure and some others; about 3.7% of the full set was active somewhere. Unless noted, calls follow the shape of the dose curve; as a rule, active = well fitted curve in the direction sought with a large enough effect; inconclusive = small, poorly fitted or top-dose-only effect, or another doubt; inactive = no such curve, though single readings can be large; an effect the other way counts as inactive or inconclusive. % is scaled to controls: 0 for no effect and ±100 for the full control effect; potency is read from the fitted curve at half-maximal effect.
SMILES,FMDV inh,Sm TGR block,RE007 growth inh,Tb PYK inh
NC(=O)c1ccsc1NC(=O)COC(=O)/C=C/c1ccccc1[N+](=O)[O-],31.6µM*,.,-6.4%,2.1%
Cc1cc(=O)n(Cc2ccccc2)c(O)c1C#N,-11.3%,?,5.4%,-7.5%
CN(C)S(=O)(=O)c1cccc(NC(=O)c2ccc(S(=O)(=O)N3CCCCC3)cc2)c1,-29.1%,6.1%,-7.4%,-13.9%
CCOC(=O)C(=CNNc1ccccc1)C(=O)OCC,-2.5%,2.24µM*,8.4%,-0.7%
CC(=O)n1c(=O)c2ccccc2c(=O)n1-c1ccccc1,-8.7%,31.6µM*,3.4%,-2.8%
NCCSC1CC(=O)N(c2ccc(Cl)c(Cl)c2)C1=O (configuration not stated),25.7%,63.1µM*,-56.2%,4.7%
COc1cccc(CNC(=O)c2cc(S(=O)(=O)N3CCCCCC3)cn2C)c1,-14.1%,-4.8%,.,6.3%
O=C(/C=C/c1ccccc1)CC(O)(c1ccccc1)C(F)(F)C(F)F (configuration not stated),.,25.1µM*,-13.0%,1.8%
CCCN1CCN(c2nnc(-n3cccc3C(=O)Nc3cc(Cl)ccc3C)s2)CC1,-2.8%,-6.6%,.,-14.5%[15.4 µM]
O=c1cc(CO)oc(C(Nc2ccccn2)c2ccc(F)cc2)c1O (configuration not stated),-2.6%,2.51µM*,-11.5%,-5.3%
CCOC(=O)C(C)(C)N(Cc1ccc(C)cc1)S(=O)(=O)c1ccc(Cl)c([N+](=O)[O-])c1,25.1µM*,-16.6%,80.9%,-7.9%
CN1CCC(OC(=O)COc2ccc(Br)cc2)CC1,5.3%,20µM*,-7.2%,-0.2%
CNS(=O)(=O)c1ccc2nc(NC(=O)/C=C/c3ccco3)sc2c1,1.4%,22.4µM*,-13.2%,-13.9%
COC(=O)c1c(-c2ccc(OC)c(OC)c2)csc1N,-19.0%,3.0%,-11.0%,12.1%
Cc1cc(C)n2cc(CSc3nnc(-c4ccccc4)c(-c4ccccc4)n3)nc2n1,28.2µM*,.,0.4%,-6.9%
COc1cc(NC(=O)C2CC(c3c(F)cccc3Cl)=NO2)cc(OC)c1OC (configuration not stated),25.1µM*,-13.9%,-4.2%,2.0%
COc1ccc(Br)cc1CNC(=O)Cn1ncn2nc(-c3cccs3)cc2c1=O,-19.8%,-10.5%,.,2.4%
Cc1ccc(NC(=S)N2CCN(Cc3ccc4c(c3)OCO4)CC2)c(C)c1,-26.4%,.,?,-0.6%
CCCc1ccc(OCC(=O)Nc2sc(C(=O)OCC)c(C)c2C(=O)OCC)cc1,-2.2%,-0.1%,.,0.5%
O=C(NC1(C(F)(F)F)NC(=O)N(Cc2ccco2)C1=O)c1cccnc1 (configuration not stated),0.4%,35.5µM*,-7.8%,8.0%
COc1ccc(C(=O)CCN2CCN(c3ccccc3F)CC2)cc1,-6.6%,0.794µM*,11.2µM*,-3.8%
CCOC(=O)CCSc1n[nH]c(=S)s1,10.7%,17.8µM*,2.0%,-28.4%
CSc1ccc(CN(C)C(=O)c2cccc(S(=O)(=O)N3CCN(Cc4ccccc4)CC3)c2)cc1,15.8µM*,-2.1%,0.0%,0.0%
O=C(/C=C/c1ccco1)NC(=S)Nc1nc(-c2ccc(Cl)cc2)cs1,-8.0%,-3.9%,-24.2%,-10.5%
COc1ccc(CCNc2ncnc3c2oc2ccccc23)cc1OC,.,2.6%,-2.6%,2.3%
SMILES,FMDV inh,Sm TGR block,RE007 growth inh,Tb PYK inh
CCN(CC)c1ccc(C2NC(=O)c3ccccc3N2)cc1 (configuration not stated),11.2µM*,.,5.3%,-2.7%
CCOC(=O)C1CCCN(C2CC(=O)N(c3ccc(C(C)C)cc3)C2=O)C1 (configuration not stated),-2.9%,?,35.5µM*,2.8%
CCCOc1ccc(N2C(=O)CC(SCc3nc4ccccc4[nH]3)C2=O)cc1 (configuration not stated),1.8%,?,63.1µM*,-4.3%
Cc1cc(C(=O)Nc2cccc(-c3nc(CNC(=O)c4sc(C)nc4C)c(C)o3)c2)c(C)o1,-1.2%,.,.,.
CCCCn1c(CCC(=O)O)ccc1-c1cccs1,-15.6%,8.91µM*,0.7%,-9.4%
Oc1c(Br)cc(Br)cc1C=Nc1cccnc1,-17.5%,?,.,-1.9%
CC(CCc1ccccc1)NC(=O)COC(=O)c1ccc([N+](=O)[O-])cc1 (configuration not stated),-9.7%,3.6%,-17.6%,1.1%
C=CCOC(=O)C1=C(C)NC(=O)NC1c1ccc(N(C)C)cc1 (configuration not stated),-17.9%,44.7µM*,-10.6%,-2.5%
O=c1ccc(-c2ccc(S(=O)(=O)Nc3cccc(F)c3)o2)n[nH]1,12.8%,?,1.1%,2.9%
Cc1cc(NC(=O)c2ccc(NC(=O)CCS(=O)(=O)c3cccs3)cc2)ccc1Br,?,7.9%,.,-7.5%
Oc1c(C(Nc2cccc(C(F)(F)F)c2)c2cccnc2)ccc2cccnc12 (configuration not stated),-14.9%,0.708µM*,-5.3%,133.0%
C=CCOc1ccccc1C(=O)/C=C1/C(=O)Nc2ccccc21,39.8µM*,-15.4%,-2.4%,-0.2%
COc1ccc(NC(=O)C2CCCN(C(=O)c3cnn(-c4ccccc4)c3-n3cccc3)C2)cc1 (configuration not stated),-12.2%,9.1%,.,-3.2%
Cc1cc2ccccn2c1C(C[N+](=O)[O-])c1ccc(N(C)C)cc1 (configuration not stated),-18.3%,?,-14.5%,-12.4%
Cc1cc(-c2csc(N)n2)c(C)n1CCC(C)C,22.4µM*,-21.7%,-9.3%,-19.8%
COc1ccc(NC(=O)CN(C)C(=O)c2cccc(S(=O)(=O)N3CCN(C)CC3)c2)cc1,-16.7%,89.1µM*,-14.2%,0.7%
Cc1[nH][nH]c(=O)c1C(c1ccc(-c2ccc(F)cc2)o1)c1c(C)[nH][nH]c1=O,-27.9%,31.6µM*,-12.3%,-16.0%
CCC(C)Nc1nc(-c2cccc(OC)c2O)nc2ccccc12 (configuration not stated),28.2µM*,-11.5%,-10.9%,-0.7%
CCc1ccc(NC(=O)CSc2nc(=O)n(Cc3cccnc3)c3c2CCC3)cc1,-11.2%,0.3%,.,-7.7%
C=C1CCC2C(C)(C)[C@H](O)CC[C@@]2(C)[C@@H]1COc1cc(=O)oc2ccccc12 (some centres not stated),?,-8.1%,8.6%,-5.1%
Cc1ccccc1NC(=O)COC(=O)c1ccc(S(C)(=O)=O)c([N+](=O)[O-])c1,31.6µM*,1.41µM*,-3.8%,-5.6%
Cc1ccccc1CS(=O)(=O)Cc1ccc(C(=O)NCc2ccc(F)cc2)o1,?,-23.0%,.,-2.7%
C#Cc1ccc([C@H]2C=C(C(=O)NCc3ccccc3)O[C@@H](OCC)[C@@H]2CCCO)cc1,-4.4%,0.2%,13.0%,-1.9%
CN(CC1CCOCC1)C(=O)CC1C(=O)NCCN1Cc1cccc(C(F)(F)F)c1 (configuration not stated),12.5%,44.7µM*,-6.7%,-7.1%
COCC(=O)Nc1cc(C(=O)N2CCN(C3CCCC3)C(=O)C2)c2c(c1)nc(-c1ccncc1)n2C,-6.8%,.,.,.
Oc1c(Br)cc(Cl)cc1C=Nc1ccc(N2CCOCC2)cc1,-20.8%,5.7%,-6.8%,-5.4%
Cc1ccc(S(=O)(=O)NCc2ccc(N3CCN(C(=O)OC(C)(C)C)CC3)cc2)cc1,28.2µM*,-2.8%,-5.1%,0.3%
